SW480 rereplic – DNA re-replication induction in SW480 cells; hit rate 1.8% among 340,000; SW480 DNA re-replication, Hoechst DNA content imaging, 48 h; Potency, µM (top dose mostly 46.1 µM), for the others: top-dose re-replication activation, most hits filed as activators; further: % of control where 0% means no effect; nearly all actives have a fitted effect of over 55% in size
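Quantitative HTS format with DMSO vehicle controls; 48 hr drug incubation at 37 C, then 40 min Hoechst staining and scanning imager measurement at 405 nm excitation.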
ELG1 repair inh – blocks ELG1-dependent DNA repair in HEK293T cells; HEK293T ELG1-luciferase reporter, luminescence, 16 h; DNA damage induced by 5-fluorouridine; Potency, µM (highest dose often 46.1 µM), without a hit: at the top dose activity change, negative = inhibition, most hits filed as inhibitors; hit rate 2.3% among 330,000; further: on the % scale 0 is the no-effect control and ±100 the full control effect; nearly all actives have a fitted effect of over 55% in size
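HEK293T cells expressing luciferase-tagged ELG1 (2,000/well) received 5-Fluorouridine plus compound or DMSO for 16 hr at 37 °C. Luciferase was read by ONE-Glo luminescence after 30 min at room temperature.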
KB-3-1 tox – kills parental KB-3-1 adenocarcinoma cells; hit rate 1.4% among 400,000; Potency, µM (doses to about 46.1 µM), actives largely listed as cytotoxic; KB-3-1 viability, CellTiter-Glo ATP luminescence, 72 h; further: on the % scale 0 is the no-effect control and ±100 the full control effect; nearly all actives have a fitted effect of over 60% in size
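Cytotoxicity measured as CellTiter-Glo luminescence after 72 h at 37 C. Compound titrations were pinned onto drug-naive KB-3-1 parental adenocarcinoma cells grown in DMEM with 10% FBS, and normalized data fitted to concentration-response curves.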
MCF10A rerep – inducers of DNA re-replication in MCF 10A breast cells; MCF 10A DNA re-replication, Hoechst nuclear intensity, 48 h; Potency, µM (highest dose often 46.1 µM), for inactives: at the top dose activity, positive = re-replication, hits mostly activators; hit rate 2.9% among 350,000; further: % of control where 0% means no effect; nearly all actives have a fitted effect of over 50% in size
KB-V1 cytotox – kills drug-selected multidrug resistant KB-V1 cells; AID 1347076; hit rate 3.4% among 400,000; KB-V1 MDR cells viability, CellTiter-Glo, 72 h; Potency, µM (highest dose often 46.1 µM), hits mostly cytotoxic; further: on the % scale 0 is the no-effect control and ±100 the full control effect; nearly all actives have a fitted effect of over 60% in size
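KB-V1, DMEM (no phenol red) + 10% FBS; cpd pin-transferred, titration series; 72 h, 37 degrees C; CellTiter-Glo, luminescence. Data normalized, curve-fit.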
The depositor's hits bear a star; i = inactive; ? = inconclusive; · = not tested or not shown; ! = not active in a repeat. Rows were chosen to be rich in hits. Some 8.1% of all compounds tested hit in one or more screens of this group. The call rests on the fitted dose curve; in most records, active means well fitted curve in the direction sought with a large enough effect; inconclusive means small, poorly fitted or top-dose-only effect, or another doubt; inactive means no such curve, though single readings can be large; an effect the other way counts as inactive or inconclusive. Potency means the concentration at half of the fitted maximal effect.

SMILES	SW480 rereplic	ELG1 repair inh	KB-3-1 tox	MCF10A rerep	KB-V1 cytotox
CCNC(=O)C1CCCN(C(=O)c2ccco2)CC1 (stereo not given)	·	·	i	·	i
CC(=NCCc1c(C)[nH]c2ccc(OC(F)(F)F)cc12)C1=C(O)CC(c2ccccc2)CC1=O (stereo not given)	8.2µM*	?	4.61µM*	8.2µM*	?
COc1ccccc1N1CCN(C(=O)c2c(-c3ccccc3Cl)noc2C)CC1	?	?	20.6µM*	17.0%	?
CCN(CC)S(=O)(=O)c1ccc(Cl)c(NC(=O)COC(=O)c2c(C)noc2C)c1	3.3%	18.4µM*	i	5.4%	?
O=C(COC(=O)c1ccc(F)cc1Cl)NC1CCS(=O)(=O)C1 (stereo not given)	-8.1%	9.2%	i	-6.8%	i
CCc1ccccc1NS(=O)(=O)c1ccc(-c2coc(C)n2)cc1	·	·	i	·	i
COc1ccc(N(Cc2ccccc2)S(=O)(=O)c2cccc(C(=O)Nc3ccccn3)c2)cc1	13.4%	-7.2%	?	?	3.66µM*
FC(F)Oc1ccc(C2=Nn3c(nnc3-c3ccccc3Cl)SC2)cc1OCC1CC1	-2.4%	?	i	0.6%	i
CC1CCCCC1NC(=O)COC(=O)c1c2c(nc3ccccc13)/C(=C/c1ccco1)CC2 (stereo not given)	14.6µM*	?	i	16.4µM*	i
C(=C\c1ccncc1)/c1ccccc1	-7.6%	?	i	4.6%	i
N#Cc1cc2c(=O)n3ccccc3nc2n(CCCN2CCOCC2)c1=O	?	-1.4%	i	23.1µM*	i
CCCOc1ccc(Cn2c(=O)oc3ccc(C)cc32)cc1OC	-1.5%	-7.2%	i	-4.1%	11.6µM*
N#Cc1c(N)[nH]c(=S)c(C#N)c1-c1ccccc1	?	0.0%	i	?	i
COc1ccc(C[C@@H]2C(=O)N[C@H](C)C(=O)N(C)[C@@H]3Cc4ccc(cc4)Oc4cc(ccc4O)C[C@H](C(=O)N[C@@H](C)C(=O)N[C@H](C)C(=O)N2C)N(C)C3=O)cc1	·	·	i	·	i
Cc1c(Cl)ccc2c(C(=O)NCCN3CCCCC3)cc(-c3ccccn3)nc12	?	?	i	?	?
OCC1(Cc2cccc(C(F)(F)F)c2)CCN(Cc2cc3ccccc3o2)CC1	?	-16.8%	?	23.1µM*	?
CCc1ccccc1NC(=O)CSc1nc2n[nH]c(C)c2c(=N)n1-c1ccc(OC)cc1	-0.7%	-25.3%	i	2.4%	i
C[C@H]1CN([C@@H](C)CO)S(=O)(=O)c2ccc(Br)cc2O[C@H]1CN(C)C(=O)CCN1CCCCC1	·	·	i	·	?
CN1CCN(Cc2nc3ccccc3c(=O)n2Cc2nc(-c3ccc4ccccc4c3)cs2)CC1	11.6µM*	13µM*	?	?	20.6µM*!
COc1ccccc1C(O)c1nccn1C (stereo not given)	-2.3%	9.9%	i	19.1%	i
CCN(C(=O)CSc1nc2ccccc2n1CC(=O)Nc1ccccc1C)c1ccccc1	·	·	i	·	i
Cc1ccc(C(=O)N/C(=C\c2ccc(-c3ccccc3[N+](=O)[O-])o2)C(=O)NCCN(C)C)cc1	2.91µM*	?	i	-2.1%	?
COCCCNC(=O)CSc1nc2ccccc2c(=O)n1CCCN1CCCCC1	-13.9%	12.8%	i	-7.3%	i
CCCCOCCCNC(=O)C[C@@H]1C[C@@]2(C(=O)OC)CC(C)(C)CC=C2N(Cc2cccc3ccccc23)C1=O	·	·	?	·	20.6µM*
CC(C)N1CCc2c(sc(NC(=O)c3nc4ccccc4s3)c2C(N)=O)C1	?	0.6%	i	23.3%	?
SMILES	SW480 rereplic	ELG1 repair inh	KB-3-1 tox	MCF10A rerep	KB-V1 cytotox
Cc1ccc2cc3cc(C(=O)N4CCN(c5ccc(Cl)cc5)CC4)oc3nc2c1	·	·	i	·	i
O=C(/C=C/c1ccco1)Nc1nnc(-c2ccco2)s1	?	?	?	5.8µM*	?
C#CC(=O)N(c1ccc(OC)cc1OC)C(C(=O)NC1CCCC1)c1cccs1 (stereo not given)	?	1.1%	i	?	i
Clc1ccc(CSc2nnc(-c3ccccn3)n2Cc2ccco2)c(Cl)c1	14.6%	0.0%	?	?	10.3µM*
CCN(C(=O)CSc1ncc2c(n1)-c1cc(Cl)ccc1N(Cc1ccccc1)S2(=O)=O)c1cccc(C)c1	·	·	i	·	i
Cc1ccccc1CNC(=O)c1ccc2[nH]c(C)c(C)c2c1	·	·	i	·	i
CCn1ccnc1C(O)c1ccccc1OC (stereo not given)	18.4µM*	6.0%	i	13µM*	i
COc1cccc(N2CCN(c3c4c(nc5ncnn35)CCC4)CC2)c1	-0.9%	-29.0%	23.1µM*	4.1%	?
Fc1ccc(-c2csc(-c3ccncc3)n2)cc1	-2.1%	-7.5%	i	-2.8%	i
CC(C)(Cc1nc2ccccc2[nH]1)c1nc2ccccc2[nH]1	·	·	i	·	?
COc1cc(CN(C)C(C)C(=O)Nc2ccc([N+](=O)[O-])cc2Cl)ccc1OC(F)F (stereo not given)	2.6%	16.4µM*	i	7.4%	i
CC(=O)c1ccc(N2CCN(C(=O)c3cc(-c4cccnc4)nc4ccc(Br)cc34)CC2)cc1	2.7%	16.4µM*	i	?	?
O=C(NCc1cccnc1)C1CCC(c2ccc(Cl)cc2)CC1 (stereo not given)	-17.0%	9.2µM*	i	15.3%	?
S=C(NCCc1ccccn1)Nc1cccc(Cl)c1	5.9%	9.1%	i	19.3%	20.6µM*
CCCCn1c(N)c(N(CCOC)C(=O)c2cccc(S(=O)(=O)N(C)c3ccc(C)cc3)c2)c(=O)[nH]c1=O	0.4%	8.4%	i	1.0%	i
COCCCNc1nc(CC(C)C)nc2c1nnn2Cc1ccccc1	-15.4%	12.9%	i	-9.2%	i
CCN(CC)S(=O)(=O)c1cc(NC(=O)c2cc(-c3ccccn3)nc3ccccc23)ccc1C	0.1%	8.2µM*	i	?	?
COc1ccc(NC(=O)CN2CCC(C)CC2)c([N+](=O)[O-])c1	1.8%	22.1%	i	-4.6%	i
COc1ccc(Nc2nc(-c3cc4cccc(OC)c4oc3=O)cs2)cc1	4.8%	?	i	?	i
CCc1ccccc1NC(=O)CN(c1cc(C(F)(F)F)ccc1Cl)S(=O)(=O)c1ccccc1	·	·	i	·	i
COc1ccc2sc(N(Cc3cccnc3)C(=O)c3cccs3)nc2c1	·	·	16.4µM*	·	?
NC(=O)[C@@H]1CCCN1C(=O)[C@H](Cc1cnc[nH]1)NC(=O)[C@@H]1CCC(=O)N1	-11.5%	·	·	1.8%	·

Compound activity from PubChem BioAssay.
